# Source: PubChem BioAssay (NCATS)
# Where “and” joins values, the source holds several entries; their conditions need not be identical. Identical values can stand only once. Results filed as inconclusive are left out. Where a call stands in place of a potency, no number is given. Unmarked numbers belong to inactive results. Calls of active or inactive are those of the source. Calls follow the shape of the dose curve; as a rule, active = well fitted curve in the direction sought with a large enough effect; inconclusive = small, poorly fitted or top-dose-only effect, or another doubt; inactive = no such curve, though single readings can be large; an effect the other way counts as inactive or inconclusive.
# What was measured:
# [1] = system: TAB109; assay: qHTS profiling for inhibitors of Plasmodium falciparum proliferation (AID 504749); also: nearly all actives have a fitted effect of over 60% in size; also: potency is read from the fitted curve at half-maximal effect; conditions: P. falciparum in erythrocytes, SYBR Green DNA, 72 h; series mostly up to 28.7 µM
# Method in brief: (§1)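 Fluorescence of SYBR Green-bound parasite DNA, read at 485/535 nm, served as the growth measure. Infected erythrocytes were cultured with compound 72 h; artemisinin (0.29 uM) and DMSO wells defined the normalization range.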
# [2] = system: TAB113; assay: as above; conditions: P. falciparum in erythrocytes, SYBR Green DNA, 72 h; series mostly up to 28.7 µM
# Method in brief: as §1
# [3] = system: TAB165; assay: as above; conditions: P. falciparum in erythrocytes, SYBR Green DNA, 72 h; series mostly up to 28.7 µM
# Method in brief: as §1
# [4] = system: CRL-7250; assay: Cytotoxic Profiling of Annotated Libraries Using Quantitative High-Throughput Screening (AID 1296008); conditions: Five cell lines viability, CellTiter-Glo ATP luminescence, 48-72 h; max response: hits give low values; also: nearly all actives have a fitted effect of over 60% in size; also: potency is read from the fitted curve at half-maximal effect
# Method in brief: (§2)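 Compounds were pin-transferred onto cells and incubated 48 or 72 hr at 37 degree Celsius, 95% humidity. CellTiter-Glo was added, plates sat 10 min at room temperature, then ATP-coupled luminescence was imaged as the viability read-out.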
# [5] = system: HEK293; assay: as above; conditions: Five cell lines viability, CellTiter-Glo ATP luminescence, 48-72 h; max response: hits give low values
# Method in brief: as §2
# [6] = system: HaCat; assay: as above; conditions: Five cell lines viability, CellTiter-Glo ATP luminescence, 48-72 h; max response: hits give low values
# Method in brief: as §2
# [7] = system: NIH3T3; assay: as above; conditions: Five cell lines viability, CellTiter-Glo ATP luminescence, 48-72 h; max response: hits give low values
# Method in brief: as §2
# [8] = system: HACAT; assay: qHTS assay to identify novel small-molecules to repurpose for Merkel cell carcinoma treatment (AID 1296009); conditions: MCC and control cell lines, CellTiter-Glo viability, 72 h; at 44.8 µM (top of the series) unless noted; also: nearly all actives have a fitted effect of over 60% in size; also: potency is read from the fitted curve at half-maximal effect
# Method in brief: (§3)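 Luminescence from CellTiter-Glo, read 10 min after addition at room temperature, reported viability following a 72 hr, 37 degree celsius treatment with NPC or MIPE compounds in titration; values normalized to plate controls.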
# [9] = system: HEK293T; assay: as above; conditions: MCC and control cell lines, CellTiter-Glo viability, 72 h; at 44.8 µM (top of the series) unless noted
# Method in brief: as §3
# [10] = system: MCC-13; assay: as above; conditions: MCC and control cell lines, CellTiter-Glo viability, 72 h; series mostly up to 46 µM
# Method in brief: as §3
# [11] = system: MCC-26; assay: as above; conditions: MCC and control cell lines, CellTiter-Glo viability, 72 h; series mostly up to 46 µM
# Method in brief: as §3
# [12] = system: MKL-1; assay: as above; conditions: MCC and control cell lines, CellTiter-Glo viability, 72 h; series mostly up to 46 µM
# Method in brief: as §3
# [13] = system: MKL-2; assay: as above; conditions: MCC and control cell lines, CellTiter-Glo viability, 72 h; series mostly up to 46 µM
# Method in brief: as §3
# [14] = system: UISO; assay: as above; conditions: MCC and control cell lines, CellTiter-Glo viability, 72 h; series mostly up to 46 µM
# Method in brief: as §3
# [15] = system: WaGa; assay: as above; conditions: MCC and control cell lines, CellTiter-Glo viability, 72 h; series mostly up to 46 µM
# Method in brief: as §3
# [16] = system: C33A; assay: Primary qHTS to identify gynecologic anti-cancer compounds using libraries of approved drugs and bioactive compounds (AID 1345084); conditions: Gynecologic cancer cell panel viability, ATPlite luminescence, 48 h; series mostly up to 57.5 µM; also: nearly all actives have a fitted effect of over 55% in size
# Method in brief: (§4)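 48 h compound exposure at 37 C, 5% CO2; five-point qHTS. ATPlite luminescence readout of cell ATP.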
# [17] = system: KB-3-1; assay: Cytotoxic Profiling of Annotated Libraries Using Quantitative High-Throughput Screening (AID 1296008); conditions: Five cell lines viability, CellTiter-Glo ATP luminescence, 48-72 h; max response: hits give low values; also: nearly all actives have a fitted effect of over 60% in size; also: potency is read from the fitted curve at half-maximal effect
# Method in brief: as §2
# [18] = system: CAOV3; assay: Primary qHTS to identify gynecologic anti-cancer compounds using libraries of approved drugs and bioactive compounds (AID 1345084); conditions: Gynecologic cancer cell panel viability, ATPlite luminescence, 48 h; series mostly up to 57.5 µM; also: nearly all actives have a fitted effect of over 55% in size
# Method in brief: as §4
# [19] = system: W2; assay: qHTS profiling for inhibitors of Plasmodium falciparum proliferation (AID 504749); also: nearly all actives have a fitted effect of over 60% in size; also: potency is read from the fitted curve at half-maximal effect; conditions: P. falciparum in erythrocytes, SYBR Green DNA, 72 h; series mostly up to 28.7 µM
# Method in brief: as §1
# [20] = system: NIH3T3; assay: qHTS assay to identify novel small-molecules to repurpose for Merkel cell carcinoma treatment (AID 1296009); conditions: MCC and control cell lines, CellTiter-Glo viability, 72 h; at 44.8 µM (top of the series) unless noted; also: nearly all actives have a fitted effect of over 60% in size; also: potency is read from the fitted curve at half-maximal effect
# Method in brief: as §3
compound,measurement,setting,value
COc1cc(C)c(Cc2cnc(N)nc2N)cc1OC,Potency,[1],inactive
same,Potency,[2],inactive
same,Potency,[3],inactive
same,max response,[4],0.178%
same,outcome,[5],inactive
same,outcome,[6],inactive
same,max response,[7],0.338%
same,outcome,[8],inactive
same,outcome,[9],inactive
same,Potency,[10],inactive
same,Potency,[11],inactive
same,Potency,[12],inactive
same,Potency,[13],inactive
same,Potency,[14],inactive
same,Potency,[15],inactive
same,Potency,[16],inactive
Cc1ccc2nc(N)[nH]c(=O)c2c1Sc1ccncc1,Potency,[1],7.08 µM (active)
same,Potency,[3],2 µM (active)
same,max response,[4],-27% and -23.5%
same,Potency,[5],8.2 µM (active)
same,Potency,[6],1.33 µM (active) and 2.59 µM (active)
same,max response,[17],-5.1%
same,Potency,[7],2.37 µM (active) and 6.51 µM (active)
same,Potency,[11],inactive
same,Potency,[12],inactive
same,Potency,[15],3.35 µM (active)
same,Potency,[16],inactive
same,Potency,[18],inactive
C[C@]12C[C@H](O)[C@H]3[C@@H](CCC4=CC(=O)CC[C@@]43C)[C@@H]1CC[C@@H]2C(=O)CO,Potency,[19],inactive
same,max response,[4],3.36%
same,outcome,[5],inactive
same,max response,[6],1.38%
same,outcome,[9],inactive
same,Potency,[10],inactive
same,Potency,[11],inactive
same,Potency,[12],inactive
same,Potency,[13],inactive
same,Potency,[14],inactive
same,Potency,[15],inactive
same,Potency,[16],inactive
same,Potency,[18],inactive
C/C(=C(\CCOP(=O)(O)O)SC(=O)c1ccccc1)N(C=O)Cc1cnc(C)nc1N,max response,[4],-3.12%
same,outcome,[5],inactive
same,outcome,[6],inactive
same,outcome,[7],inactive
same,outcome,[8],inactive [at 4.96 µM]
same,outcome,[9],inactive [at 4.96 µM]
same,"activity change, negative = cytotoxicity",[10],-6.17% [at 4.84 µM]
same,"activity change, negative = cytotoxicity",[11],20.3% [at 4.84 µM]
same,"activity change, negative = cytotoxicity",[12],2.11% [at 4.84 µM]
same,"activity change, negative = cytotoxicity",[13],12.5% [at 4.84 µM]
same,outcome,[20],inactive [at 4.96 µM]
same,"activity change, negative = cytotoxicity",[14],22.4% [at 4.84 µM]
same,"activity change, negative = cytotoxicity",[15],24.3% [at 4.84 µM]
same,"activity change, negative = cytotoxicity",[16],4.02% [at 6.55 µM]
same,"activity change, negative = cytotoxicity",[18],-0.0932% [at 6.55 µM]
O=C1O[C@H]([C@@H](O)CO)C(O)=C1O,Potency,[1],inactive
same,Potency,[2],inactive
same,Potency,[3],inactive
same,Potency,[19],inactive
same,max response,[4],0.399%
same,outcome,[5],inactive
same,outcome,[6],inactive
same,outcome,[7],inactive
same,outcome,[8],inactive
same,outcome,[9],inactive
same,Potency,[10],inactive
same,Potency,[11],inactive
same,Potency,[12],inactive
same,Potency,[13],inactive
same,outcome,[20],inactive
same,Potency,[14],inactive
same,Potency,[15],inactive
same,Potency,[16],inactive
same,Potency,[18],inactive
NC(N)=NCCC[C@H](N)C(=O)O,outcome,[4],inactive
same,max response,[5],-4.96%
same,outcome,[6],inactive
same,outcome,[7],inactive
same,outcome,[8],inactive [at 4.96 µM]
same,"activity change, negative = cytotoxicity",[10],10.7% [at 4.84 µM]
same,"activity change, negative = cytotoxicity",[11],1.83% [at 4.84 µM]
same,"activity change, negative = cytotoxicity",[12],12.8% [at 4.84 µM]
same,"activity change, negative = cytotoxicity",[13],13.9% [at 4.84 µM]
same,outcome,[20],inactive [at 4.96 µM]
same,"activity change, negative = cytotoxicity",[14],9.23% [at 4.84 µM]
same,"activity change, negative = cytotoxicity",[15],4.2% [at 4.84 µM]
same,"activity change, negative = cytotoxicity",[16],-3.38% [at 6.55 µM]
same,"activity change, negative = cytotoxicity",[18],24.7% [at 6.55 µM]
C[C@@H]1CCN(C(=O)[C@H](CCCN=C(N)N)NS(=O)(=O)c2cccc3c2NC[C@H](C)C3)[C@@H](C(=O)O)C1,max response,[4],0.468%
same,outcome,[5],inactive
same,max response,[6],0.409%
same,outcome,[7],inactive
same,outcome,[9],inactive
same,Potency,[10],inactive
same,Potency,[11],inactive
same,Potency,[12],inactive
same,Potency,[13],inactive
same,outcome,[20],inactive
same,Potency,[14],inactive
same,Potency,[15],inactive
same,Potency,[16],inactive
same,Potency,[18],inactive
CC1CC(OC(=O)C(O)c2ccccc2)CC(C)(C)N1C (configuration not stated),max response,[4],-13.8%
same,outcome,[5],inactive
same,max response,[6],1.05%
same,outcome,[7],inactive
same,outcome,[9],inactive
same,Potency,[10],inactive
same,Potency,[11],inactive
same,Potency,[12],inactive
same,Potency,[13],inactive
same,outcome,[20],inactive
same,Potency,[14],inactive
same,Potency,[15],inactive
same,Potency,[16],inactive
CC(=O)Nc1ccc(/C=N/NC(N)=S)cc1,Potency,[1],inactive
same,Potency,[2],inactive
same,Potency,[3],inactive
same,Potency,[19],inactive
same,outcome,[4],inactive
same,max response,[5],0.104%
same,outcome,[6],inactive
same,max response,[7],-3.1%
same,outcome,[8],inactive
same,Potency,[10],inactive
same,Potency,[11],inactive
same,Potency,[12],inactive
same,Potency,[13],inactive
same,Potency,[14],inactive
same,Potency,[15],inactive
same,Potency,[16],inactive
same,Potency,[18],inactive
CC(O)COc1ccccc1 (configuration not stated),Potency,[1],inactive
same,Potency,[2],inactive
same,Potency,[3],inactive
same,Potency,[19],inactive
same,max response,[4],2.21%
same,outcome,[5],inactive
same,outcome,[6],inactive
same,max response,[7],-1.73%
same,outcome,[8],inactive
same,outcome,[9],inactive
same,Potency,[10],inactive
same,Potency,[11],inactive
same,Potency,[12],inactive
same,Potency,[13],inactive
same,Potency,[14],inactive
same,Potency,[15],inactive
same,Potency,[16],inactive
same,Potency,[18],inactive
N[C@H]1C(O)O[C@H](CO)[C@@H](O)[C@@H]1O (some centres not stated),max response,[4],-7.05%
same,outcome,[5],inactive
same,outcome,[6],inactive
same,max response,[7],-13.4%
same,outcome,[8],inactive
same,outcome,[9],inactive
same,Potency,[10],inactive
same,Potency,[11],inactive
same,Potency,[12],inactive
same,Potency,[13],inactive
same,Potency,[14],inactive
same,Potency,[15],inactive
same,Potency,[16],inactive
same,Potency,[18],inactive
NCCNCCNCCNCCN,Potency,[1],inactive
same,Potency,[2],inactive
same,Potency,[3],inactive
same,Potency,[19],inactive
same,max response,[4],3.13%
same,outcome,[5],inactive
same,outcome,[6],inactive
same,max response,[7],-0.231%
same,outcome,[8],inactive [at 9.27 µM]
same,outcome,[9],inactive [at 9.27 µM]
same,"activity change, negative = cytotoxicity",[10],6.32% [at 9.22 µM]
same,"activity change, negative = cytotoxicity",[11],-6.59% [at 9.22 µM]
same,"activity change, negative = cytotoxicity",[12],-8% [at 9.22 µM]
same,"activity change, negative = cytotoxicity",[13],-0.706% [at 9.22 µM]
same,"activity change, negative = cytotoxicity",[14],44% [at 9.22 µM]
same,"activity change, negative = cytotoxicity",[15],-2.21% [at 9.22 µM]
same,"activity change, negative = cytotoxicity",[16],13.2% [at 11.6 µM]
